Calls of active or inactive are those of the source. Calls follow the shape of the dose curve; as a rule, active = well fitted curve in the direction sought with a large enough effect; inactive = no such curve, though single readings can be large or run the other way.
assay: qHTS for small molecule inhibitors of Yes1 kinase: Counter Assay (AID 686950); settings: series mostly up to 76.9 µM; activity change, negative = inhibition: at the top concentration;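 also: no kinase present so only ADP-Glo detection of a fixed ADP amount is tested; luminescence from ADP-Glo reporting ADP in a fixed ATP and ADP mixture; 0% = DMSO wells with ATP plus ADP and -100% = ATP-only wells without ADP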
How it was run: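 Measuring interference with ADP-Glo, the assay ran 60 min at room temperature on an ATP/ADP mix lacking enzyme. Values were normalized to ATP-plus-ADP (maximum) and ATP-only (minimum) DMSO controls.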

SMILES	activity change, negative = inhibition	outcome
Cc1ccc(C(=O)Nc2ccc(CN3CCN(C)CC3)c(C(F)(F)F)c2)cc1C#Cc1cnc2cccnn12	-11.2% (inactive)	–
CNC(=O)c1cc(Oc2ccc(NC(=O)Nc3cc(C(C)(C)C)nn3-c3ccc4ncccc4c3)c(F)c2)ccn1	-5.83% (inactive)	–
COc1cc2c(Oc3ccc4[nH]c(C)cc4c3F)ncnc2cc1OCCCN1CCCC1	0.966% (inactive)	–
CC(C)c1ccc(Cn2ccc3c4c(N)nc(NC5CC5)nc4ccc32)cc1	2.35% (inactive)	–
COc1cc2c(Oc3ccc(NC(=O)C4(C(=O)Nc5ccc(F)cc5)CC4)cc3F)ccnc2cc1OCCCN1CCOCC1	-2.95% (inactive)	–
COc1cc(=C2C=c3ccccc3=N2)[nH]c1=Cc1[nH]c(C)cc1C	-11.5% (inactive)	–
C=CC(=O)N1CCC[C@@H](n2nc(-c3ccc(Oc4ccccc4)cc3)c3c(N)ncnc32)C1	-3.07% [at 154 µM] (inactive)	–
CC(C)=CCCC(C)=CCCC(C)=CCSc1ccccc1C(=O)O	4.67% (inactive)	–
C1=CCOCc2cc(ccc2OCCN2CCCC2)Nc2nccc(n2)-c2cccc(c2)OCC1	5.35% (inactive)	–
CC(C)c1ccccc1Cc1cc(C(=O)Nc2ccc(S(=O)(=O)c3ccccc3C(C)(C)C)cc2)c(O)c(O)c1O	-7.01% (inactive)	–
CCN1CCN(Cc2ccc(-c3cc4c(N[C@H](C)c5ccccc5)ncnc4[nH]3)cc2)CC1	-8.9% (inactive)	–
CNc1nccc(-c2cccnc2Oc2cc(C(=O)Nc3cccc(C(F)(F)F)c3)ccc2C)n1	0.25% (inactive)	–
Cn1cc(-c2[nH]c3cc(NC(=O)[C@H](N)C4CCCCC4)cc4c3c2C=NNC4=O)cn1	8.03% (inactive)	–
COC(=O)c1ccc2c(C(=Nc3ccc(N(C)C(=O)CN4CCN(C)CC4)cc3)c3ccccc3)c(O)[nH]c2c1	6.93% (inactive)	–
C[C@@H](Oc1cc(-n2cnc3ccc(CN4CCN(C)CC4)cc32)sc1C(N)=O)c1ccccc1C(F)(F)F	5.82% (inactive)	–
NC(=O)Nc1cc(-c2cccc(F)c2)sc1C(=O)N[C@H]1CCCNC1	6.85% (inactive)	–
Cc1cc(Nc2cc(N3CCN(C)CC3)nc(Sc3ccc(NC(=O)C4CC4)cc3)n2)n[nH]1	–	inactive
CC(C)(C)c1cnc(CSc2cnc(NC(=O)C3CCNCC3)s2)o1	-2.31% (inactive)	–
C[C@@]12O[C@@H](C[C@]1(O)CO)n1c3ccccc3c3c4c(c5c6ccccc6n2c5c31)CNC4=O	1.46% (inactive)	–
CC(=O)c1c(C)c2cnc(Nc3ccc(N4CCNCC4)cn3)nc2n(C2CCCC2)c1=O	4.15% (inactive)	–
CN(C)CC=CC(=O)Nc1cc2c(Nc3ccc(F)c(Cl)c3)ncnc2cc1O[C@H]1CCOC1	-11.3% (inactive)	–
Cc1[nH]nc2ccc(-c3cncc(OC[C@@H](N)Cc4ccccc4)c3)cc12	-6.2% (inactive)	–
C=CC(=O)Nc1cc2c(Nc3ccc(F)c(Cl)c3)ncnc2cc1OCCCN1CCOCC1	5.16% (inactive)	–
CS(=O)(=O)N1CCN(Cc2cc3nc(-c4cccc5[nH]ncc45)nc(N4CCOCC4)c3s2)CC1	4.48% (inactive)	–
CC[C@@H]1C(=O)N(C)c2cnc(Nc3ccc(C(=O)NC4CCN(C)CC4)cc3OC)nc2N1C1CCCC1	5.95% (inactive)	–
CC[C@H](CO)Nc1nc(NCc2ccccc2)c2ncn(C(C)C)c2n1	3.44% (inactive)	–
Cc1nc2cnc3ccc(C#Cc4cccnc4)cc3c2n1-c1ccc(C(C)(C)C#N)cc1	3.81% (inactive)	–
C[C@@H](Oc1cc(-c2cnn(C3CCNCC3)c2)cnc1N)c1c(Cl)ccc(F)c1Cl	4.13% (inactive)	–
COc1cc(OC2CCN(C)CC2)ccc1Nc1ncc2c(n1)n(C1CCCC1)c(=O)n2C	-2.58% (inactive)	–
